Compound activity: PubChem, several laboratories
This is a sample that favours compounds with a hit; in the whole collection about 2.3% have one here.
Mcl1-Noxa inh = Mcl-1/Noxa interaction inhibition. TR-FRET Mcl-1/Noxa peptide binding, 2 h. AID 1022. Q07820. 220,000 tested, 1.5% active. inhibition, % at 21.7 µM;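 active = compounds that cut the protein-peptide binding signal by more than 50% relative to plate controls in a single-dose test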;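 note: His-tagged Mcl-1 with rhodamine Noxa BH3 peptide and terbium anti-His antibody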
Bim-Mcl-1 = disrupts Bim peptide binding to human Mcl-1. Q07820. Bead-based flow cytometry, Bim peptide-Mcl-1 binding. inhibition, % at 10 µM. 190,000 tested, 0.1% active. AID 1009; in the data active = inhibition above about 40%
Mcl1 Bid PPI = disrupts binding of human Mcl-1 to Bid peptide; Q07820; TR-FRET Mcl-1/Bid-Dy647 peptide binding, 1536-well; inhibition, % at 21.7 µM; 220,000 tested, 0.97% active; AID 1021;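 active = compounds that cut the binding signal by more than half at the single screening dose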;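 note: His-tagged Mcl-1 with europium anti-His antibody binding Bid BH3 peptide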
GLD-1 TGE inh = GLD-1-TGE RNA interaction inhibition (C. elegans); Q17339; purified GLD-1 + fluorescein TGE RNA, fluorescence polarization; inhibition, % at 5.96 µM; 320,000 tested, 0.44% active; AID 2280;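 active = percent inhibition above a per-plate cutoff, the plate mean of test compounds plus 3 SD, cut at about 30% in these data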
Target sequence (Q17339 whole entry, looked up): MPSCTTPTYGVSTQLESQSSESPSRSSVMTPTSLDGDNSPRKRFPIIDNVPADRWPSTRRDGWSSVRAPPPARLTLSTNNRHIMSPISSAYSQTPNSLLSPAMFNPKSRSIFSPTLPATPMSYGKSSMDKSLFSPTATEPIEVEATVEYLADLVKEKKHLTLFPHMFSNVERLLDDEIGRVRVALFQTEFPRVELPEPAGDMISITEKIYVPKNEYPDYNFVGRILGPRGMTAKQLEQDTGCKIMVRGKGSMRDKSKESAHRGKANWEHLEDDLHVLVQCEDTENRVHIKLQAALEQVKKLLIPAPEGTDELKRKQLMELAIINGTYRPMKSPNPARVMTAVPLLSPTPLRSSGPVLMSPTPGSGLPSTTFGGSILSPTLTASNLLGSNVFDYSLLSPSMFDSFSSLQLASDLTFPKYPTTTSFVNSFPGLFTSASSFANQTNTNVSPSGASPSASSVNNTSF
Bcl-xL primary = Bcl-xL (human) inhibition. GST-Bcl-xL / FITC-Bim BH3 peptide fluorescence polarization. 320,000 tested, 0.7% active. AID 2129. inhibition, % at 10.9 µM. Q07817;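 active = inhibition above the mean of all tested compounds plus 3 SD, cutoff set per campaign, cut at about 30% in these data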;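 note: inhibitors lower millipolarization by displacing the labeled peptide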
Target sequence (Q07817 whole entry, looked up): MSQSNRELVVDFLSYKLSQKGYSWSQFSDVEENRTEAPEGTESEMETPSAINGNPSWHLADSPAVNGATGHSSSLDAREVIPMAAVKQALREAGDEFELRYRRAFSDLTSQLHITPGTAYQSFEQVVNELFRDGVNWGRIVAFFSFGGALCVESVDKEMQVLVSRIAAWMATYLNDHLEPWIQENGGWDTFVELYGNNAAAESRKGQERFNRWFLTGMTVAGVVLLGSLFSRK
MCL1-BIM inh = MCL1-BIM-BH3 interaction inhibition (human). Q07820. GST-MCL1 / FITC-Bim-BH3 fluorescence polarization. inhibition, % at 10.9 µM. 320,000 tested, 0.68% active;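 active = inhibition above the mean inhibition of all tested compounds plus 3 SD, set per campaign, cut at about 40% in these data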;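 note: higher means more loss of mP so more displacement of Bim peptide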
Of the large screens only hits and unclear results are named; the others gave an inactive call.

CCC(=O)NCc1cc(-c2nn(C)c(=O)c3ccccc23)ccc1C	none
CS(=O)(=O)c1ccccc1-c1nnc(NC(=O)c2ccc3ncsc3c2)o1	none (no result: Mcl1-Noxa inh, Bim-Mcl-1, Mcl1 Bid PPI)
CC(=O)Nc1ccc(NC(=O)CSc2nnc(-c3ccco3)o2)cc1	none
CCOC(=O)N1CC=C2C(C#N)=C(N)C(C#N)(C#N)[C@H](c3ccccc3OCC)[C@H]2C1	none
CCCCn1c(N)c(N(CCOC)C(=O)CSc2nnc(-c3ccncc3)n2CCC)c(=O)[nH]c1=O	none (no result: Mcl1-Noxa inh, Bim-Mcl-1, Mcl1 Bid PPI)
CCCCn1c(=O)[nH]c(=O)c2c1nc(-c1cc(Cl)c(OC)c(OC)c1)n2C	none (no result: Mcl1-Noxa inh, Bim-Mcl-1, Mcl1 Bid PPI)
C#Cc1ccc([C@H]2C=C(C(=O)O)O[C@@H](OCc3ccc(CO)cc3)C2)cc1	Mcl1 Bid PPI 50.6
CCC(C)n1c(=O)c2sccc2n2c(CCCC(=O)N3CCC(C(N)=O)CC3)nnc12 (centres undefined)	none (no result: Mcl1-Noxa inh, Bim-Mcl-1, Mcl1 Bid PPI)
O=C(O)COc1ccccc1O	Mcl1-Noxa inh 52.0
CCCCn1c(N)c(S(=O)(=O)c2ccc(C)cc2)c2nc3ccccc3nc21	none
O=c1[nH]c2cc3c(cc2cc1CN(CCCO)Cc1nnnn1Cc1ccc(F)cc1)OCO3	Bcl-xL primary 33
COc1ccc(S(=O)(=O)n2nc(-c3ccc(Cl)cc3)cc2N)cc1	none (no result: Bim-Mcl-1)
O=C(Nc1nccs1)C1CC(=O)N(Cc2ccco2)C1 (centres undefined)	Mcl1 Bid PPI 88
CN1CCN(C(c2cccnc2)c2ccc3cccnc3c2O)CC1 (centres undefined)	Mcl1-Noxa inh 52
Cc1cc(C)c2c(n1)sc1c(=O)[nH]c(SCc3ccccc3)nc12	none
COc1cc(O)c2c(c1)OC(c1ccc(O)cc1)CC2=O (centres undefined)	none
CCCN(CCC)C(C(=O)Nc1cccc(OC)c1)c1ccccc1 (centres undefined)	Mcl1 Bid PPI 95
COC(=O)C(Cc1csc2ccc(Cl)cc12)NC(=O)c1ccc(Cl)cc1 (centres undefined)	Mcl1 Bid PPI 82 (no result: Bim-Mcl-1)
CCC(=O)NCCCc1nc(-c2ccccc2)no1	none (no result: Mcl1-Noxa inh, Bim-Mcl-1, Mcl1 Bid PPI)
CN(C)C(=O)N1CCC(C(=O)NC2CCCCCCC2)CC1	Bim-Mcl-1 67
CC(C)OC(=O)c1c(N)n(CCCN2CCOCC2)c2nc3ccccc3nc12	none
COc1ccc2cc3c(N)nn(C(=O)Cc4ccc(Cl)cc4)c3nc2c1	Mcl1 Bid PPI 66.1
CCOC(=O)C1CCCN(C(=O)c2ccc(S(=O)(=O)N3CCCC3)cc2)C1 (centres undefined)	none (no result: Mcl1-Noxa inh, Bim-Mcl-1, Mcl1 Bid PPI)
O=C(N/N=C/c1cccnc1)c1ccc(CN2c3cccc4cccc(c34)S2(=O)=O)cc1	Mcl1-Noxa inh 66
CCS(=O)(=O)N1CCC(C(=O)Oc2ccccc2Br)CC1	none (no result: Mcl1-Noxa inh, Bim-Mcl-1, Mcl1 Bid PPI)
O=C(O)c1ccccc1NS(=O)(=O)c1ccc(NNC(=S)Nc2ccc(OC(F)F)cc2)c([N+](=O)[O-])c1	Mcl1-Noxa inh 112, Mcl1 Bid PPI 95 (no result: GLD-1 TGE inh, Bcl-xL primary, MCL1-BIM inh)
Cc1nn(C)cc1NC(=O)Cn1nc(C(F)(F)F)cc1C1CC1	none
COc1ccc(N2CCN(C(CNC(=O)c3ccco3)c3cccnc3)CC2)cc1 (centres undefined)	none
O=C(O)c1ccc(Nc2nc(-c3cc4ccccc4oc3=O)cs2)cc1O	Mcl1-Noxa inh 97 (no result: GLD-1 TGE inh, Bcl-xL primary, MCL1-BIM inh)
Cc1ccccc1-c1nnc(CN2CCN(C(=O)c3ccco3)CC2)o1	none (no result: Mcl1-Noxa inh, Bim-Mcl-1, Mcl1 Bid PPI)
Cc1ccc(SCC(=O)N2CCN(S(=O)(=O)c3cccs3)CC2)cc1	none (no result: Mcl1-Noxa inh, Bim-Mcl-1, Mcl1 Bid PPI, Bcl-xL primary, MCL1-BIM inh)
O=C(Nc1ccc(-c2nnn(CC(=O)N3CCN(C(=O)c4ccco4)CC3)n2)cc1)c1ccccc1F	none
Cc1ccc([N+](=O)[O-])cc1N=Nc1c(-c2ccc([N+](=O)[O-])cc2)[nH]n(C(N)=S)c1=O	Mcl1-Noxa inh 111, Mcl1 Bid PPI 68 (no result: GLD-1 TGE inh, Bcl-xL primary, MCL1-BIM inh)
CCOC(=O)c1sc2nc(N3CCOCC3)c3c(c2c1N)CCCC3	none
O=C(CCN1C(=O)/C(=C/c2cccc(Br)c2)SC1=S)NNC(=O)c1cccnc1	Mcl1 Bid PPI 67
O=C(COC(=O)C1CC1)Nc1ncc(C(F)(F)F)cc1Cl	Bcl-xL primary 32
FC(F)(F)c1cccc(CN2CCCCCC2)c1	Mcl1 Bid PPI 52
CC(NC(N)=O)C(=O)Nc1ccc(Cl)c(S(=O)(=O)Nc2ccc(Br)cc2)c1 (centres undefined)	Mcl1-Noxa inh 57
Cc1c(CCC(=O)O)c(=O)n2c([nH]c3ccccc32)c1C#N	none
COc1ccc(NC(=S)Nc2ccc3nccnc3c2)cc1	Mcl1-Noxa inh 51.8
Cc1ccc(OCC(=O)N2CCOCC2)c([N+](=O)[O-])n1	none (no result: Bim-Mcl-1)
CCNc1ccccc(C(=O)/C=C/c2ccc3c(c2)OCO3)c1=O	Mcl1-Noxa inh 70
O=C(CN1C(=O)/C(=C/c2cccc(Br)c2)SC1=S)Nc1cccnc1	Mcl1-Noxa inh 52
O=C(Cc1ccc(Cl)cc1)Nc1ccccc1C(=O)N1CCCCC1	none (no result: Mcl1-Noxa inh, Bim-Mcl-1, Mcl1 Bid PPI)
C/C(=N\NC(=S)NCc1ccccc1)c1ccc2ccccc2c1OC(F)F	none
O=C(N/N=C/c1cc2cc3c(cc2nc1Cl)OCO3)c1ccncc1	none (no result: Bim-Mcl-1)
COc1cc(CN2CCC(CCC(=O)NC3CC3)CC2)cc(Cl)c1OC	none (no result: Mcl1-Noxa inh, Bim-Mcl-1, Mcl1 Bid PPI)
Cc1ccc2cc(/C=N/NC(=O)c3ccccc3O)c(Cl)nc2c1	Mcl1-Noxa inh 64
Cc1ccc2c(c1)c1c3n2CCCNC3CCC1 (centres undefined)	Mcl1 Bid PPI 63
O=C1CCCC2=C1C(c1cn(-c3ccccc3)nc1-c1cccs1)c1c([nH]c(=O)[nH]c1=O)N2 (centres undefined)	Mcl1-Noxa inh 62.2
COc1ccccc1NC(=O)CSc1ccc(-c2ccc(-n3cccn3)cc2)nn1	none (no result: Mcl1-Noxa inh, Bim-Mcl-1, Mcl1 Bid PPI)
CC(C)Oc1ccc(C(=O)Nc2ccc(N(C)C)cc2)cc1	Mcl1-Noxa inh 78
O=C(CCN1C(=O)/C(=C/c2ccccc2)SC1=S)NNC(=O)c1cccnc1	none
O=c1c(O)c(-c2cccs2)oc2ccc(Cl)cc12	GLD-1 TGE inh 57, Bcl-xL primary 46, MCL1-BIM inh 42
Cc1ccc(/C=N/OC(=O)c2c(C)noc2-c2snnc2C)cc1	Mcl1 Bid PPI 63 (no result: Bim-Mcl-1)
Oc1ccc(C23CCCC2C2(CCCC2)c2ccc(O)cc2O3)c(O)c1 (centres undefined)	none (no result: Mcl1-Noxa inh, Bim-Mcl-1, Mcl1 Bid PPI)
CCCCCCNC(=O)CNC(=S)N(Cc1cccs1)C1CCCCC1	none (no result: Mcl1-Noxa inh, Bim-Mcl-1, Mcl1 Bid PPI)
O=S(=O)(/N=C(/c1ccccc1)N1CCCCC1)c1ccccc1	none
CCN(CC)S(=O)(=O)c1cc([N+](=O)[O-])ccc1N=Nc1c(O)[nH]c2ccccc12	Mcl1 Bid PPI 51
Cc1cc2nc(-c3cccnc3SCC(=O)NCc3ccco3)[nH]c2cc1C	Mcl1-Noxa inh 73.2
Cc1ccc(-n2c(O)c(/C=N/Nc3ccc(S(=O)(=O)N4CCOCC4)cc3[N+](=O)[O-])c3ccccc3c2=O)c(C)c1	Mcl1-Noxa inh 78.1
N#Cc1cc(NC(=O)c2ccc(F)cc2)c(=O)n2c1[nH]c1ccccc12	Mcl1-Noxa inh 60.8
COCCOC(=O)C1=C(C)NC(=O)NC1c1c(Cl)nc2c(C)cccn2c1=O (centres undefined)	Bcl-xL primary 32
